Test results taken from the supplement of paper PMC8728848.
Many of the other results were omitted from the sample, so the strongest signals are more common in it than they were.

Columns and labels:
Test in all cases: glycan array binding signal (z-score within array); higher = stronger binding
Details in all cases: glycan notation: IUPAC condensed, linker removed
Fuc(a1-2)Gal(b1-4)Glc = target: Fuc(a1-2)Gal(b1-4)Glc
In short: (§1)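 The binding signal is a Z-score computed within each array and averaged over linkers. Arrays of the same protein sequence at different concentrations or buffers were also averaged together. Data originate from 3228 arrays in the Consortium for Functional Glycomics database, kept only where the protein sequence was available.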

[1] = target: Fuc(a1-2)Gal(b1-4)[Fuc(a1-3)]GlcNAc(b1-3)[Neu5Ac(a2-6)Gal(b1-4)GlcNAc(b1-6)]Gal(b1-4)Glc
In short: as §1

[2] = target: Fuc(a1-2)Gal6S(b1-4)Glc6S
In short: as §1

[3] = target: Fuc(a1-2)[GalNAc(a1-3)]Gal(b1-4)GlcNAc(b1-2)Man(a1-3)[Fuc(a1-2)[GalNAc(a1-3)]Gal(b1-4)GlcNAc(b1-2)Man(a1-6)]Man(b1-4)GlcNAc(b1-4)GlcNAc
In short: as §1

[4] = target: Fuc(a1-3)[Gal(b1-4)]GlcNAc(b1-3)Gal(b1-4)[Fuc(a1-3)]GlcNAc(b1-3)Gal(b1-4)[Fuc(a1-3)]GlcNAc
In short: as §1

[5] = target: Fuc(a1-3)[GalNAc(b1-4)]GlcNAc6S
In short: as §1

[6] = target: Gal(a1-3)Gal(b1-3)[Fuc(a1-4)]GlcNAc(b1-2)Man(a1-3)[Gal(a1-3)Gal(b1-3)[Fuc(a1-4)]GlcNAc(b1-2)Man(a1-6)]Man(b1-4)GlcNAc(b1-4)GlcNAc
In short: as §1

[7] = target: Gal(a1-3)Gal(b1-4)GlcNAc(b1-2)Man
In short: as §1

[8] = target: Gal(a1-3)Gal(b1-4)GlcNAc(b1-3)GalNAc
In short: as §1

[9] = target: Gal(a1-3)Gal(b1-4)GlcNAc(b1-6)GalNAc
In short: as §1

Gal(b1-3)Gal = target: Gal(b1-3)Gal
In short: as §1

Gal(b1-3)GalNAc = target: Gal(b1-3)GalNAc
In short: as §1

[10] = target: Gal(b1-3)GalNAc(a1-3)[Fuc(a1-2)]Gal(b1-4)GlcNAc
In short: as §1

[11] = target: Gal(b1-3)GlcNAc(a1-6)Gal(b1-4)GlcNAc
In short: as §1

[12] = target: Gal(b1-3)GlcNAc(b1-3)Gal(b1-3)GlcNAc
In short: as §1

[13] = target: Gal(b1-3)GlcNAc(b1-3)Gal(b1-4)GlcNAc(b1-2)[Gal(b1-3)GlcNAc(b1-3)Gal(b1-4)GlcNAc(b1-6)]Man(a1-6)[Gal(b1-3)GlcNAc(b1-3)Gal(b1-4)GlcNAc(b1-2)Man(a1-3)]Man(b1-4)GlcNAc(b1-4)[Fuc(a1-6)]GlcNAc
In short: as §1

[14] = target: Gal(b1-3)[Neu5Ac(a2-6)]GlcNAc(b1-4)Gal(b1-4)Glc
In short: as §1

[15] = target: Gal(b1-4)GlcNAc(b1-2)Man(a1-6)[Man(a1-3)]Man(b1-4)GlcNAc(b1-4)GlcNAc
In short: as §1

[16] = target: Gal(b1-4)GlcNAc(b1-2)[Gal(b1-4)GlcNAc(b1-6)]Man(a1-6)[Gal(b1-4)GlcNAc(b1-2)Man(a1-3)]Man(b1-4)GlcNAc(b1-4)[Fuc(a1-6)]GlcNAc
In short: as §1

[17] = target: Gal(b1-4)GlcNAc(b1-3)Gal(b1-4)Glc
In short: as §1

[18] = target: Gal(b1-4)GlcNAc(b1-3)Gal(b1-4)GlcNAc(b1-2)[Gal(b1-4)GlcNAc(b1-3)Gal(b1-4)GlcNAc(b1-6)]Man(a1-6)[Gal(b1-4)GlcNAc(b1-3)Gal(b1-4)GlcNAc(b1-2)Man(a1-3)]Man(b1-4)GlcNAc(b1-4)GlcNAc
In short: as §1

[19] = target: Gal(b1-4)GlcNAc(b1-3)Gal(b1-4)GlcNAc(b1-2)[Gal(b1-4)GlcNAc(b1-3)Gal(b1-4)GlcNAc(b1-6)]Man(a1-6)[Gal(b1-4)GlcNAc(b1-3)Gal(b1-4)GlcNAc(b1-2)Man(a1-3)]Man(b1-4)GlcNAc(b1-4)[Fuc(a1-6)]GlcNAc
In short: as §1

[20] = target: Gal(b1-4)GlcNAc(b1-3)Gal(b1-4)GlcNAc(b1-3)Gal(b1-4)GlcNAc(b1-2)Man(a1-3)[Gal(b1-4)GlcNAc(b1-3)Gal(b1-4)GlcNAc(b1-3)Gal(b1-4)GlcNAc(b1-2)Man(a1-6)]Man(b1-4)GlcNAc(b1-4)GlcNAc
In short: as §1

[21] = target: Gal(b1-4)GlcNAc(b1-3)Gal(b1-4)GlcNAc(b1-3)Gal(b1-4)GlcNAc(b1-3)Gal(b1-4)GlcNAc(b1-3)Gal(b1-4)GlcNAc(b1-2)[Gal(b1-4)GlcNAc(b1-3)Gal(b1-4)GlcNAc(b1-3)Gal(b1-4)GlcNAc(b1-3)Gal(b1-4)GlcNAc(b1-3)Gal(b1-4)GlcNAc(b1-6)]Man(a1-6)[Gal(b1-4)GlcNAc(b1-3)Gal(b1-4)GlcNAc(b1-3)Gal(b1-4)GlcNAc(b1-3)Gal(b1-4)GlcNAc(b1-3)Gal(b1-4)GlcNAc(b1-2)Man(a1-3)]Man(b1-4)GlcNAc(b1-4)[Fuc(a1-6)]GlcNAc
In short: as §1

[22] = target: Gal(b1-4)GlcNAc(b1-3)GalNAc
In short: as §1

[23] = target: Gal(b1-4)GlcNAc(b1-6)[Gal(b1-4)GlcNAc(b1-3)]GalNAc
In short: as §1

Gal3S(b1-4)Glc = target: Gal3S(b1-4)Glc
In short: as §1

Gal6S(b1-4)GlcNAc6S = target: Gal6S(b1-4)GlcNAc6S
In short: as §1

GlcA(b1-3)Gal = target: GlcA(b1-3)Gal
In short: as §1

[24] = target: GlcA3S(b1-3)Gal(b1-4)GlcNAc(b1-3)Gal(b1-4)Glc
In short: as §1

B1: PX14351B-bth-512-36-512 (Bacteroides thetaiotaomicron) (protein)
chain: ASETQQWKTLEDTRSALMGVYGLTRAALADNNTHWICGDLRKGDFTVYKRSDLQAVSDNELNKPYDLLKKVSNWRRFYAVINAASVFMEKAPRTVELDRSYSEQNLKYDIAQVRALRAFAYFYMVRIWGDVPLVTYSYDNGTFPSMPRTDAQTVLSYAKAELLTAIEDLPYQYGTQTNLYYGSYGAQWQGKLFNKLSAYSVLAHICAWQGNYAEAETYSAFIIDHASEINAKYTSIADLTSETGLFYSNASVKGSRILGFNFAHNDNEATQSGHLEQLTLAYPLVQKSYPEIYISKDSLFSIFTNFDDLRFGIIDTIKYSSYYVQNLNEETPVFSKIKIIQDGSAKDNDFGVFGSSIVFTRLEDITLLRAEALCALNRSTEAVSYLNMIRTNRGLREVSFKKDFGNNRESLIAEIFEERRRELMGEGWRWYDLVRRQKLMKDNEAFLRLISSGGIYWPVSEDIITANSQIEQNEFWK
- glycan array binding signal (z-score) (Fuc(a1-2)Gal(b1-4)Glc): -0.31
- glycan array binding signal (z-score) [1]: -0.143
- glycan array binding signal (z-score) [2]: -0.262
- glycan array binding signal (z-score) [3]: 1.76
- glycan array binding signal (z-score) [4]: 0.19
- glycan array binding signal (z-score) [5]: -0.185
- glycan array binding signal (z-score) [6]: 17.9
- glycan array binding signal (z-score) [7]: -0.075
- glycan array binding signal (z-score) [8]: 0.527
- glycan array binding signal (z-score) [9]: -0.314
- glycan array binding signal (z-score) (Gal(b1-3)Gal): -0.39
- glycan array binding signal (z-score) (Gal(b1-3)GalNAc): -0.25
- glycan array binding signal (z-score) [10]: 0.364
- glycan array binding signal (z-score) [11]: 0.113
- glycan array binding signal (z-score) [12]: -0.074
- glycan array binding signal (z-score) [13]: 9.18
- glycan array binding signal (z-score) [14]: -0.273
- glycan array binding signal (z-score) [15]: -0.288
- glycan array binding signal (z-score) [16]: 2.5
- glycan array binding signal (z-score) [17]: -0.34
- glycan array binding signal (z-score) [18]: 0.755
- glycan array binding signal (z-score) [19]: 2.73
- glycan array binding signal (z-score) [20]: 3.44
- glycan array binding signal (z-score) [21]: 2.11
- glycan array binding signal (z-score) [22]: -0.256
- glycan array binding signal (z-score) [23]: 1.91
- glycan array binding signal (z-score) (Gal3S(b1-4)Glc): -0.16
- glycan array binding signal (z-score) (Gal6S(b1-4)GlcNAc6S): -0.34
- glycan array binding signal (z-score) (GlcA(b1-3)Gal): -0.428
- glycan array binding signal (z-score) [24]: -0.114
